Test results taken from PubChem BioAssay AID1259376 (The Scripps Research Institute Molecular Screening Center, 2018).
The campaign covered roughly 4,700 compounds. About 360 (7.7%) were called active.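 The calls were made as follows: active = inhibition above a cutoff derived from the DMSO control wells (cut at about 30% in these data); inactive = the rest.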 The list is a sample of the results.

Test: AlphaScreen optical interference compounds, counter-screen for MITF inhibitor project, biochemical, triplicate (AID 1259376)
Settings: LysRS AlphaScreen counterscreen, signal interference, at 2.6 µM, active compounds read high
In the case of `Nc1ccc(S(=O)(=O)O)c2cc(S(=O)(=O)O)cc(O)c12`, the inhibition is reported as 38.9% (active).
With `COc1ccc2c(c1)CC(C(=O)Nc1ccc(-c3cn[nH]c3)cc1OCc1ccccc1)CO2` (configuration not stated) the inhibition was 22.5% (inactive).
For `COc1ccc(NC(=O)CN2CCN(C)CC2)c(OC)c1`, the inhibition was 13.8% (inactive).
In the case of `COc1ccc(NC(=O)c2cc3n(n2)C(C(F)(F)F)CC(c2ccc(OC)c(OC)c2)N3)cc1OC` (configuration not stated), the inhibition is reported as -6.86% (inactive).
In the case of `O=[N+]([O-])c1ccc(OCc2nnc(SCCN3CCOCC3)n2-c2ccccc2)cc1`, the inhibition is reported as -4.47% (inactive).
In the case of `COC(=O)CSc1nc(C2CC2)nc2ccccc12`, the inhibition is reported as 9% (inactive).
In the case of `CS(=O)(=O)N1CCN(Cc2cccc(Cl)c2)CC1`, the inhibition is reported as -4.82% (inactive).
With `COc1ccc(CNCC2CN(CC(C)C)CCO2)cc1` (configuration not stated) the inhibition was 10.1% (inactive).
In the case of `C=CCNC(=O)c1sc(=S)n(CC)c1N`, the inhibition is reported as -4.06% (inactive).
For `C1=CC2CC1CC2CN1CCN(Cc2c[nH]c3ccccc23)CC1` (configuration not stated), the inhibition was 2.75% (inactive).
For `COC(=O)c1sc(NC(=O)c2ccccc2C)c(C#N)c1C`, the inhibition was -2.84% (inactive).
With `COc1ccc(CN2CCCC(C(=O)N3CCCCC3)C2)cc1` (configuration not stated) the inhibition was -1.29% (inactive).
For `COc1cc(CN2CCN(Cc3ccccc3Br)CC2)cc(OC)c1`, the inhibition was 9.78% (inactive).
With `Cc1ccc(C)c(OCCN2CCOCC2)c1C` the inhibition was 17.5% (inactive).
In the case of `COc1ccc(OCCCC(=O)Oc2ccc(OC)cc2)cc1`, the inhibition is reported as 3.96% (inactive).
With `O=C(Cc1cccs1)N/N=C\C=C\c1ccco1` the inhibition was -6.28% (inactive).
For `CCN(C(=O)Cc1nc(N)n[nH]1)C1(C(=O)Nc2ccc(C)cc2)CCCCC1`, the inhibition was 101% (active).
For `OCCOCCN1CCN(Cc2ccc(Cl)cc2)CC1`, the inhibition was 3.33% (inactive).
In the case of `CCN(Cc1ccccc1)Cc1ccc([N+](=O)[O-])cc1`, the inhibition is reported as -3.54% (inactive).
With `COc1ccc(OCCn2ccnc2C)cc1` the inhibition was -3.46% (inactive).
With `COc1cccc(OC)c1C(=O)N1CCN(Cc2ccccc2F)CC1` the inhibition was 20.4% (inactive).
In the case of `Cc1cc(S(=O)(=O)Nc2ccc3c(c2)OCCO3)ccc1-n1cnnn1`, the inhibition is reported as 14% (inactive).
In the case of `Cc1cccc(CSc2n[nH]c(=O)[nH]c2=O)c1`, the inhibition is reported as -7.01% (inactive).
With `O=C(O)CCCCC1SCC2NC(=O)NC21O` (configuration not stated) the inhibition was 98.9% (active).
For `O=S(=O)(c1ccc(F)cc1)N1CCN(Cc2ccccc2C(F)(F)F)CC1`, the inhibition was 12.8% (inactive).
For `CCCCCCOC(=O)c1cc(C(=O)OCCCCCC)c(C)nc1C`, the inhibition was -5.97% (inactive).
For `COc1cccc(C(=O)N2CCN(Cc3cc(OC)c(OC)cc3OC)CC2)c1`, the inhibition was 7.33% (inactive).
With `c1ccc(Oc2cccc(OCCCCn3cncn3)c2)cc1` the inhibition was 0.8% (inactive).
For `Cc1ccc(CN2CCN(Cc3ccncc3)CC2)cc1`, the inhibition was 16.6% (inactive).
With `COc1ccc(CN2CCN(Cc3cc(OC)ccc3OC)CC2)cc1` the inhibition was -1.01% (inactive).
In the case of `COc1cc(CN2CCN(Cc3ccccc3Cl)CC2)cc(OC)c1OC`, the inhibition is reported as 13% (inactive).
In the case of `C=CCNCCOCCOc1cc(C)ccc1C(C)(C)C`, the inhibition is reported as 15.9% (inactive).
For `COc1ccc(OC)c(CN2CCN(Cc3ccc(Cl)cc3)CC2)c1`, the inhibition was 15.1% (inactive).
In the case of `CN(C)c1cccc(Nc2ccc(-c3cccc(C=O)c3)cn2)c1`, the inhibition is reported as 73.1% (active).
For `COc1cccc(CN2CCN(Cc3ccc(C(F)(F)F)cc3)CC2)c1OC`, the inhibition was -5.41% (inactive).
In the case of `COc1ccc(CN2CCN(Cc3ccccc3C(F)(F)F)CC2)cc1OC`, the inhibition is reported as 17.4% (inactive).
In the case of `COc1cccc(CN2CCC(C(=O)NCCc3ccccc3)CC2)c1`, the inhibition is reported as 13.6% (inactive).
In the case of `COc1ccc(COCC(O)CNCC(C)(C)CN(C)C)cc1OC` (configuration not stated), the inhibition is reported as 3.11% (inactive).
For `O=C(c1ccc2c(c1)C(=O)N(Cc1cccnc1)C2=O)c1ccc2c(c1)C(=O)N(Cc1cccnc1)C2=O`, the inhibition was 24.6% (inactive).
With `COc1cc(Nc2ncnc3c2nc(N2CCOCC2)n3C(C)C)cc(OC)c1OC` the inhibition was 13.7% (inactive).
With `CCOc1ccccc1N1CCN(Cc2cc(OC)c(O)c([N+](=O)[O-])c2)CC1` the inhibition was 16.9% (inactive).
For `COc1ccc(C(=O)N2CCN(Cc3ccccc3C(F)(F)F)CC2)cc1OC`, the inhibition was 20.4% (inactive).
With `c1ccc(-c2ccccc2OCCNCCN2CCOCC2)cc1` the inhibition was 24.1% (inactive).
For `CC1CCCCC1NC(=O)CSc1nnc(-c2ccncc2)n1CCCN(C)C` (configuration not stated), the inhibition was 14.7% (inactive).
With `CC(=O)c1cccc(N2C(=O)c3cccnc3C2=O)c1` the inhibition was 27.9% (inactive).
With `CCN1CCN(CCOCCOc2ccc([N+](=O)[O-])cc2)CC1` the inhibition was 9.29% (inactive).
With `C=CCn1c(SCC(=O)Nc2nc3ccccc3s2)nc(O)cc1=O` the inhibition was -1.43% (inactive).
In the case of `COc1cccc(CN2CCN(C/C=C/c3ccccc3)CC2)c1OC`, the inhibition is reported as 5.04% (inactive).
With `COc1ccc(CN2CCN(Cc3ccccc3OC)CC2)cc1Br` the inhibition was 7.62% (inactive).
With `CCN(C(=O)Cc1nc(N)n[nH]1)C1(C(=O)Nc2ccccc2)CCCCC1` the inhibition was 100% (active).
In the case of `CCC(C)c1ccccc1NC(=O)CN(C)CC(=O)Nc1ccccc1SC` (configuration not stated), the inhibition is reported as 3.28% (inactive).
In the case of `CC(=O)N1CCN(CC(=O)Nc2ccc(C)c(F)c2)CC1`, the inhibition is reported as 5.18% (inactive).
For `c1ccc(CCCCNc2nccc(Nc3ccncn3)n2)cc1`, the inhibition was 9.16% (inactive).
In the case of `O=C(O)CCCCCNC(=O)/C(=C\c1ccco1)NC(=O)c1ccccc1`, the inhibition is reported as -2.96% (inactive).
In the case of `Brc1cccc(CN2CCN(Cc3cccnc3)CC2)c1`, the inhibition is reported as -5.02% (inactive).
In the case of `C[C@@H](OCc1ccccc1)[C@@H]1NC(=O)[C@H]2CN(C(=O)Nc3cccc(F)c3)CCN2C1=O`, the inhibition is reported as 1.57% (inactive).
In the case of `N#C/C(=C/c1ccc(-c2ccc3c(c2)C(=O)NC3=O)o1)C(=O)O`, the inhibition is reported as 13.4% (inactive).
With `CCS(=O)(=O)N1CCN(C2CCCCC2C)CC1` (configuration not stated) the inhibition was 7.29% (inactive).
With `COc1ccc(CN2CCN(C3CCC(C)CC3)CC2)c(OC)c1OC` (configuration not stated) the inhibition was -12.1% (inactive).
With `O=C(c1cccc(Cl)c1)N1CCN(Cc2cccnc2)CC1` the inhibition was 7.21% (inactive).
With `CCOc1cc(CN2CCN(Cc3ccccn3)CC2)ccc1OC` the inhibition was 17.5% (inactive).
With `CCSc1ccccc1C(=O)N1CCN(c2ccc(-c3ccccn3)nn2)CC1` the inhibition was 101% (active).
